Measurements taken from PubChem BioAssay (Tox21).
Values joined by “and” are separate entries in the source; they are usually repeats but may differ in a detail not shown here. Identical values can stand only once. Results filed as inconclusive are left out. More than one record can exist for a structure, and the calls need not agree. Active and inactive are the calls of the source. Unless noted, calls come from the whole dose curve; as a rule, active = well fitted curve in the direction sought with a large enough effect in the repeat runs; inconclusive = weak or mixed curves; inactive = no such curve, though single readings can be large; an effect the other way counts as inactive or inconclusive.

Tests used:
[1] = qHTS assay to identify small molecule antagonists of the glucocorticoid receptor (GR) signaling pathway - cell viability counter screen (AID 720693); note: nearly all actives have a fitted effect of over 55% in size
[2] = qHTS assay for identifying genotoxic compounds that show differential cytotoxicity against isogenic chicken DT40 cell lines with known DNA damage response pathways - wild type cell line (AID 743012); note: nearly all actives have a fitted effect of over 60% in size
Outline: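 Cells (DT40 wild type, 300/well) are treated with DMSO-dissolved compounds after a ~0.5 h pre-incubation and kept 40 h at 37 C/5% CO2. Viability is then measured by CellTiter-Glo luminescence following 30 min at room temperature.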

[3] = qHTS assay for identifying genotoxic compounds that show differential cytotoxicity against isogenic chicken DT40 cell lines with known DNA damage response pathways - Rev3 mutant cell line (AID 743014); note: nearly all actives have a fitted effect of over 55% in size
[4] = qHTS assay for identifying genotoxic compounds that show differential cytotoxicity against isogenic chicken DT40 cell lines with known DNA damage response pathways - Rad54/Ku70 mutant cell line (AID 743015); note: nearly all actives have a fitted effect of over 60% in size
[5] = qHTS assay to identify small molecule antagonists of the androgen receptor (AR) signaling pathway - cell viability counter screen (AID 743033; note: nearly all actives have a fitted effect of over 45% in size)
[6] = qHTS assay to identify small molecule antagonists of the androgen receptor (AR) signaling pathway using the MDA cell line - cell viability counter screen (AID 743041; note: nearly all actives have a fitted effect of over 45% in size; note: potency is the fitted concentration of half-maximal effect)
Outline: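 MDA-kb2 AR-luc cells (MMTV-luciferase, AR/GR responsive) treated with compounds plus R1881 agonist for 16 h at 37C. CellTiter-Fluor added at 15.5 h; fluorescence read after 30 min in the same wells.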

[7] = qHTS assay to identify small molecule antagonists of the thyroid receptor (TR) signaling pathway - cell viability counter screen (AID 743064); note: nearly all actives have a fitted effect of over 50% in size; note: potency is the fitted concentration of half-maximal effect
Outline: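 Same-well viability check: GH3.TRE-Luc cells stimulated with 1 nM T3 alongside test compound for 23.5 h, followed by CellTiter-Fluor fluorescence.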

[8] = qHTS assay to identify small molecule antagonists of the thyroid receptor (TR) signaling pathway (AID 743065); note: series mostly up to about 70 µM; nearly all actives have a fitted effect of over 55% in size
Outline: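 GH3.TRE-Luc rat pituitary cells (two TREs driving luciferase) were dosed with compound, then stimulated with 1 nM T3 (final) for 23.5 h at 37 C. ONE-Glo luminescence was the read-out, with CellTiter-Fluor fluorescence as the cytotoxicity counter-screen.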

[9] = test system: thyroid hormone receptor (rat, GH3 cells); test: qHTS assay to identify small molecule agonists of the thyroid receptor (TR) signaling pathway (AID 743066; calls by dose curve)
[10] = molecular target: Estrogen receptor (Homo sapiens) (UniProt P03372); test: qHTS assay to identify small molecule antagonists of the estrogen receptor alpha (ER-alpha) signaling pathway (AID 743069; active = well fitted curve in the direction sought with a large enough effect in the signal ratio in the repeat runs, not every such curve was filed as active; the % refers to the signal ratio)
Estrogen receptor (Homo sapiens), sequence (P03372 whole entry, looked up): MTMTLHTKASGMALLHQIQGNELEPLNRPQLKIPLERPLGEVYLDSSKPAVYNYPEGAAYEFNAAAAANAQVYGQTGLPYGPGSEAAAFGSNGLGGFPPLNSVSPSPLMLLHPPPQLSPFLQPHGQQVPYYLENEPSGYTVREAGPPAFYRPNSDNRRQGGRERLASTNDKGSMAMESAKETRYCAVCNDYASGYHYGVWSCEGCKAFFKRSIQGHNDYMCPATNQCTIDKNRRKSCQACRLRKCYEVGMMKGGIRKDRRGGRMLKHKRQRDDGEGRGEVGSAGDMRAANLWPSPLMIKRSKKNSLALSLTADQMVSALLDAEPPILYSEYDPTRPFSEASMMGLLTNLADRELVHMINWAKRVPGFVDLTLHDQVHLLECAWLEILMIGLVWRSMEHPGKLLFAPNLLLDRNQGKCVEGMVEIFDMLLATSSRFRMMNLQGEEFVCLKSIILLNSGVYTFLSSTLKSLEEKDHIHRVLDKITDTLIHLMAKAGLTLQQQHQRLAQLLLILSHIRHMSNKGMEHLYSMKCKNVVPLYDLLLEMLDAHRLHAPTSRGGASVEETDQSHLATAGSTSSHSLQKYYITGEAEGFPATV
Outline: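 HEK293 ER-alpha-UAS-bla GripTite cells, held overnight in 2% charcoal-stripped FBS, 5,000 cells/well, preincubated 4 h, then compound plus 17beta-estradiol for 18 h at 37C. Beta-lactamase read by LiveBLAzer B/G FRET substrate, 2 h at room temperature.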

[11] = qHTS assay to identify small molecule antagonists of the estrogen receptor alpha (ER-alpha) signaling pathway - cell viability counter screen (AID 743074; calls by dose curve;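 note: HEK293 cells carrying ER-alpha-UAS-bla reporter stimulated with 17beta-estradiol; nearly all actives have a fitted effect of over 45% in size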)
[12] = molecular target: Estrogen receptor (Homo sapiens) (UniProt P03372); test: qHTS assay to identify small molecule agonists of the estrogen receptor alpha (ER-alpha) signaling pathway (AID 743075; calls by dose curve)
[13] = molecular target: Estrogen receptor (Homo sapiens) (UniProt P03372); test: qHTS assay to identify small molecule agonists of the estrogen receptor alpha (ER-alpha) signaling pathway using the BG1 cell line (AID 743079); note: nearly all actives have a fitted effect of over 20% in size
[14] = qHTS assay to identify small molecule antagonists of the estrogen receptor alpha (ER-alpha) signaling pathway using the BG1 cell line (AID 743080; calls by dose curve;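 note: BG1 cells stimulated with 17beta-estradiol alongside compound; series mostly up to about 70 µM; nearly all actives have a fitted effect of over 25% in size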)
Outline: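 BG1-Luc-4E2 cells (endogenous full-length ER-alpha, 4xERE luciferase) hormone-starved 5 days in charcoal-stripped FBS, plated 4,000/well for 24 h, then compound plus 17beta-estradiol for 21.5 h at 37 C; ONE-Glo luminescence read.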

[15] = qHTS assay to identify small molecule antagonists of the estrogen receptor alpha (ER-alpha) signaling pathway using the BG1 cell line - cell viability counter screen (AID 743081);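 note: compound given together with 17beta-estradiol as the ER stimulus; nearly all actives have a fitted effect of over 45% in size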; note: potency is the fitted concentration of half-maximal effect
[16] = molecular target: Aromatase (Homo sapiens) (UniProt P11511); test: qHTS assay to identify aromatase inhibitors (AID 743083); note: series mostly up to about 70 µM; nearly all actives have a fitted effect of over 55% in size
Aromatase (Homo sapiens), sequence (P11511 whole entry, looked up): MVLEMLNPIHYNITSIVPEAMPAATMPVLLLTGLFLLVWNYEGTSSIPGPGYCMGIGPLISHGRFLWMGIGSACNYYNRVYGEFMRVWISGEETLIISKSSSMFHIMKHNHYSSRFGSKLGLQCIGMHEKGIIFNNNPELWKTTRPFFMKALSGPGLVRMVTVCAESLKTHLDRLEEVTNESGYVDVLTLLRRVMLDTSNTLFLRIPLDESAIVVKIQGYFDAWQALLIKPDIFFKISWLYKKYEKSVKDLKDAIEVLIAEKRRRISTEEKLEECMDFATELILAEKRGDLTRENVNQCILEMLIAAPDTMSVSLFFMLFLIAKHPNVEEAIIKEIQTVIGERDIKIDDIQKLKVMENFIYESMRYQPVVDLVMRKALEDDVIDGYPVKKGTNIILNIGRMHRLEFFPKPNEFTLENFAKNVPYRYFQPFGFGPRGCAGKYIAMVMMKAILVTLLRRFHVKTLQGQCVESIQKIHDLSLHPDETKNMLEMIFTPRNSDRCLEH

[17] = molecular target: Androgen receptor (Homo sapiens) (UniProt P10275); test: qHTS assay to identify small molecule antagonists of the androgen receptor (AR) signaling pathway (AID 743035; active = well fitted inhibition curve with a large enough effect in the signal ratio in the repeat runs, not every such curve was filed as active; the % refers to the signal ratio)
Androgen receptor (Homo sapiens), sequence (P10275 whole entry, looked up): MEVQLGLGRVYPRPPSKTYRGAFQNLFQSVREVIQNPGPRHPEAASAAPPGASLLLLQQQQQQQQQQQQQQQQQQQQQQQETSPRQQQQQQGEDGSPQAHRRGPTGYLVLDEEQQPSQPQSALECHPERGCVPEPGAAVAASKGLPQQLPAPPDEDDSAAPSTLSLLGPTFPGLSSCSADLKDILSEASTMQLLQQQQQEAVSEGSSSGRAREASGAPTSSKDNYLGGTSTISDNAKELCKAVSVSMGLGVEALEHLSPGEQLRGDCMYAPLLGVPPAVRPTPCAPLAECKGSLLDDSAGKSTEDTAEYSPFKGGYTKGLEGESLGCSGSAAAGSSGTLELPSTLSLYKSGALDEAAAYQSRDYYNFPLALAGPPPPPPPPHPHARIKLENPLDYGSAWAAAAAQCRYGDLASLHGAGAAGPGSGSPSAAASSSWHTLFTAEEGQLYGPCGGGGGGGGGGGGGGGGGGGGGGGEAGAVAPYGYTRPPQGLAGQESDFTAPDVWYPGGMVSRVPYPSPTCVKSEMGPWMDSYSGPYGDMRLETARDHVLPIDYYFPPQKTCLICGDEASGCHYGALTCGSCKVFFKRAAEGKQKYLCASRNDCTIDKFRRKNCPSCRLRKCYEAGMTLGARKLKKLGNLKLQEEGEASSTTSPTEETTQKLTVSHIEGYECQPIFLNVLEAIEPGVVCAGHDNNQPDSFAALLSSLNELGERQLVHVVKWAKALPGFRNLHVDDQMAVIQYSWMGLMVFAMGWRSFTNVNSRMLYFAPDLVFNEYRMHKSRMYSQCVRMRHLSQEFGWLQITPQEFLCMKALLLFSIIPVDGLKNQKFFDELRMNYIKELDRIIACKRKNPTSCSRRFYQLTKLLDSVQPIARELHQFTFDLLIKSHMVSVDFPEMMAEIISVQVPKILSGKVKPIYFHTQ
Outline: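 Antagonism is scored as loss of R1881-driven beta-lactamase reporter expression in HEK293 cells carrying the reporter under a UAS element, after 16 h co-treatment at 37C and a 2 h room-temperature FRET substrate read.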

[18] = molecular target: Androgen receptor (Homo sapiens) (UniProt P10275); test: qHTS assay to identify small molecule agonists of the androgen receptor (AR) signaling pathway (AID 743036; active = well fitted activation curve with a large enough effect in the signal ratio in the repeat runs, with a control signal flat, not every such curve was filed as active; the % refers to the signal ratio)
Outline: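 Agonist activity was scored by beta-lactamase reporter fluorescence in stably transfected HEK293 cells exposed to compounds for 16 h at 37C and 5% CO2. Substrate loading took 2 h at room temperature.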

[19] = molecular target: Androgen receptor (Homo sapiens) (UniProt P10275); test: qHTS assay to identify small molecule agonists of the androgen receptor (AR) signaling pathway using the MDA cell line (AID 743040; note: nearly all actives have a fitted effect of over 20% in size)
Outline: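 MDA-kb2 breast carcinoma cells carrying MMTV-luciferase (responsive to AR and GR), plated 5 h then treated 16 h with compounds at 37C, 0% CO2. Read-out was ONE-Glo luminescence after 30 min at room temperature.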

[20] = molecular target: Androgen receptor (Homo sapiens) (UniProt P10275); test: qHTS assay to identify small molecule antagonists of the androgen receptor (AR) signaling pathway using the MDA cell line (AID 743042; note: nearly all actives have a fitted effect of over 55% in size)
Outline: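 MDA-kb2 breast carcinoma cells carrying MMTV-luciferase (AR/GR responsive) were co-treated with compounds and the agonist R1881 for 16 h at 37C. Inhibition read as ONE-Glo luminescence; CellTiter-Fluor fluorescence measured in parallel for cytotoxicity.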

Measured: Potency

CC[Si](OC(C)=O)(OC(C)=O)OC(C)=O
not listed: [17] | [18] | [19] | [20]
inactive: all other assays above

Nc1c(S(=O)(=O)O)cc(Br)c2c1C(=O)c1ccccc1C2=O
active: [6] 30.6 µM | [15] 27.3 µM
inactive and 61.1 µM (active): [7]
not listed: [17] | [18] | [19] | [20]
inactive: all other assays above

O=S(=O)(O)c1cc(S(=O)(=O)O)c2c(N=Nc3ccccc3)c(O)ccc2c1
active: [6] 27.4 µM and 38.6 µM | [7] 27.4 µM and 68.6 µM | [15] 27.4 µM and 30.6 µM
not listed: [17] | [18] | [19] | [20]
inactive: all other assays above

CCc1ccc(O)cc1
not listed: [10] | [12] | [13] | [14]
inactive: all other assays above

Cn1c([N+](=O)[O-])cnc1COC(N)=O
not listed: [17] | [18] | [19] | [20]
inactive: all other assays above

O=C(Cl)c1c(Cl)c(Cl)c(C(=O)Cl)c(Cl)c1Cl
not listed: [17] | [18] | [19] | [20]
inactive: all other assays above

O=[N+]([O-])c1cccc(Cl)c1
not listed: [17] | [18] | [19] | [20]
inactive: all other assays above

CC(C)(CO)COC(=O)C(C)(C)CO
inactive: all assays above
